The entries come from a sample that favours hits as a whole.
Cycloheximide cs = affects cycloheximide protein synthesis inhibition readout, counter-screen | 12% of 300,000 active | cell reporter, cycloheximide protein synthesis inhibition counterscreen | max response, %; in the data active means max response mostly above about 13%, no sharp cut-off; inactive means mostly below about 14%; further: read at 38.3 µM for the half of the compounds with a filed dose; 0% is about no effect
Sm TGR inh = inhibitors of Schistosoma mansoni thioredoxin glutathione reductase. Q962Y6. purified TGR, DTNB reduction, TNB absorbance 405 nm. Potency, µM (top dose mostly 114 µM), for inactives: at the top dose activity change, negative = inhibition, usual class: inhibitors. 3% of 360,000 active. AID 485364; further: potency means the concentration at half of the fitted maximal effect; on the % scale 0 is the no-effect control and ±100 the full control effect; nearly all actives have a fitted effect of over 60% in size
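First, TGR (20 nM dispensed) and NADPH were mixed with compound. Second, a 15 min room-temperature incubation followed. Third, further NADPH and then DTNB were added to start the reaction. Finally, TNB absorbance was monitored kinetically.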
FBPA Giardia inh = Giardia lamblia aldolase inhibition | Potency, µM (doses to about 59.6 µM), without a hit: at the top dose activity, negative = inhibition, usual class: inhibitors | A8B2U2 | 0.71% of 290,000 active | purified Giardia FBPA; further: potency means the concentration at half of the fitted maximal effect; on the % scale 0 is the no-effect control and ±100 the full control effect; nearly all actives have a fitted effect of over 55% in size
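Giardia FBPA (40 nM reagent) was preincubated 10 min at RT with compound (up to 57.5 uM final), then substrate plus GAPDH/TPI/NAD/arsenate coupling system with diaphorase/resazurin was added; resorufin fluorescence (525/598 nm) was read after 20 min.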
LmPK inhibitor = blocks Leishmania mexicana pyruvate kinase activity | Potency, µM (titrated, usually from 57.5 µM), for inactives: at the highest dose activity change, negative = inhibition, actives largely listed as inhibitors | Q27686 | 0.37% of 290,000 active | purified LmPK, Kinase-Glo ATP luminescence, 1 h | AID 1721; further: potency means the concentration at half of the fitted maximal effect; on the % scale 0 is the no-effect control and ±100 the full control effect
Target sequence (Q27686 whole entry, looked up): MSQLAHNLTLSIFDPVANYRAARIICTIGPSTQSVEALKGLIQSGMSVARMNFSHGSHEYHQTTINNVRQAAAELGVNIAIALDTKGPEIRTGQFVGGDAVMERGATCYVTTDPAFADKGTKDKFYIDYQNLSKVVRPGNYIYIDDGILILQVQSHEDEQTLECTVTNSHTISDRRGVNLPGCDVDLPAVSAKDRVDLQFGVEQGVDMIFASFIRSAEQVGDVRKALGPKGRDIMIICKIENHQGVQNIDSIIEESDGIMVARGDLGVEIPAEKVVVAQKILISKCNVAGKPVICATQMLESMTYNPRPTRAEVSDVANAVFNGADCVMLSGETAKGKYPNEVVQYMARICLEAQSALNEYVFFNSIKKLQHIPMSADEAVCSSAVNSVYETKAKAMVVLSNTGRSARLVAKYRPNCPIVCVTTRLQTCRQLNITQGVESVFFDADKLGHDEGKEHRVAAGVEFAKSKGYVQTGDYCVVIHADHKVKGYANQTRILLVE
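Screened at intermediate enzyme activity to detect both inhibitors and activators: LmPK at 0.1 nM, with a 0.5 nM enzyme column as activation reference. PEP 0.5 mM, ADP 0.1 mM; ATP detected by luminescence after 1 h.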
Tb PYK inh = inhibitors of Trypanosoma brucei pyruvate kinase; Q57TT1; TbPYK enzyme, Kinase-Glo Plus ATP luminescence, 45 min; Potency, µM (titrated, usually from 76.8 µM), inactives show top-dose activity, negative = inhibition, most hits filed as inhibitors; 0.12% of 410,000 active; further: potency means the concentration at half of the fitted maximal effect; on the % scale 0 is the no-effect control and ±100 the full control effect; nearly all actives have a fitted effect of over 50% in size
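Activity of T. brucei pyruvate kinase was followed by Kinase-Glo Plus luminescence after the enzyme reacted 45 min at room temperature with 130 uM ADP (final) and substrate. Test compounds were added before ADP at multiple concentrations.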
Shiga inhibitor = inhibitors of Shiga toxin in Vero cells | Vero cells, Shiga toxin protein synthesis inhibition reporter | inhibition, % at 38.7 µM | 9.2% of 290,000 active; in the data active means inhibition mostly above about 28%, no sharp cut-off; inactive means mostly below about 43%; further: 0% is about no effect
An asterisk follows results filed as active; ? = inconclusive; nt = not tested or not shown; + = active, no number; [ ] = dose if it differs, or a comment. Unless noted, the call rests on the fitted dose curve; in most records, active means well fitted curve in the direction sought with a large enough effect; inconclusive means small, poorly fitted or top-dose-only effect, or another doubt; inactive means no such curve, though single readings can be large; an effect the other way counts as inactive or inconclusive.

SMILES | Cycloheximide cs | Sm TGR inh | FBPA Giardia inh | LmPK inhibitor | Tb PYK inh | Shiga inhibitor
COc1ccc(C(=O)N/N=C/c2ccc(OC)c(CN3CCCc4ccccc43)c2)cc1 | 9.4* | 1% | -14% | 4% | -2% | 1
CS(=O)(=O)c1ccc2nc(NC(=O)c3cc4ccccc4o3)sc2c1 | -1 | -13% | -5% | 2% | -3% | -6
CC1=C(C(=O)OCCBr)C(c2cccc3ccccc23)NC(=O)N1 (stereo not drawn) | -3 | 40µM* | -6% | -3% | 2% | 3
COc1ccc(CC(=O)N2CCc3ccccc32)cc1 | 31* | 7% | 2% | 1% | 1% | 80*
CCOC(=O)Nc1sc(NS(=O)(=O)c2ccccc2)nc1C | -2 | 50µM* | -14% | 4% | -8% | -9
O=C(c1cc(COc2ccc(F)c(F)c2)on1)N1CCN(C2CCCCC2)C(=O)C1 | 31* | -22% | nt | 5% | -3% | 59
O=C(CCc1ccccc1)N1CCCC1 | 1 | -14% | 4% | 1% | 1% | -2
Cc1cc(C(=O)NCCC2=CCCCC2)c(C)o1 | 39* | 22µM* | -12% | -2% | -8% | 117*
Cc1cc(C)n(-c2ccc(C(=O)Nc3ccc(S(=O)(=O)NCc4ccco4)cc3)cc2)n1 | 22* | -33% | -3% | -2% | 2% | 29
COc1ccc(-c2nc(Cc3ccc(Cl)cc3)no2)cc1OC | -2 | -6% | 2% | 8% | -1% | -5
CCn1cc(C(=O)NCCCN(CC(C)C)CC(C)C)c(=O)c2cc(S(=O)(=O)N3CCOCC3)ccc21 | 3 | -29% | nt | 2% | -2% | -7
CC(=O)n1cc([C@H]2C=C(C(=O)N3CCN(Cc4ccccc4)CC3)O[C@@H](OCCCCO)C2)c2ccccc21 | 0 | 35µM* | -12% | -4% | -3% | 14
CCCNC(=O)c1c(N)n(Cc2ccco2)c2nc3ccccc3nc12 | 5 | -7% | -1% | 1% | -4% | -7
COCCn1c(=O)c(-c2ccc(OC)cc2)nc2cnc(Nc3ccccc3)nc21 | nt | nt | 2% | nt | 1% | nt
N[C@@H](COC(c1cccc(F)c1)c1ccccc1OCc1ccccc1)C(=O)O (stereo partly drawn) | -8 | nt | -20% | nt | nt | -6
O=C(NC(=S)NCC1CCCO1)c1ccc(Cl)cc1Cl (stereo not drawn) | 16* | -18% | 1% | -3% | -2% | 56*
CCn1nnc(NC(=O)c2cc3ccccc3o2)n1 | 30* | 6% | -1% | -17% | 2% | 81*
Cc1cc(CN(C)C(=O)c2cc(COc3ccc(F)cc3Cl)on2)n[nH]1 | 33* | 3% | -1% | 3% | 7% | 117*
Cc1c(C(=O)Nc2cccc(-c3nc4ccccc4s3)c2)oc2ccc(F)cc12 | nt | -2% | nt | nt | -4% | nt
CCC1CO/C(=C(\C(Cl)=C(Cl)Cl)[N+](=O)[O-])N1 (stereo not drawn) | 10 | 8.9µM* | -1% | 3% | -1% | 47
COc1ccc(C)cc1Nc1nc2c(S(=O)(=O)c3cccc(Cl)c3)nnn2c2ccsc12 | nt | -9% | nt | nt | 2% | nt
COc1ccc(-c2cnc(NCc3ccc(C)cc3)n2C)cc1 | nt | -3% | nt | nt | -4% | nt
COc1cc(/C=N/NC(=O)c2cccnc2)cc2c1OCO2 | 2 | 4% | -6% | 1% | -4% | -7
Cc1ccc(C(=O)N/N=C\c2cccn2C)cn1 | 21 | 0% | -6% | 0% | -5% | 23
CCOC(=O)CCN1C(=O)[C@H]2[C@H]3[C@H](O)[C@H](O)C/C(=N/OC[C@@H](O)COCc4ccco4)[C@H]3CC[C@@H]2C1=O | nt | nt | 4%[12.9 µM] | nt | nt | nt
SMILES | Cycloheximide cs | Sm TGR inh | FBPA Giardia inh | LmPK inhibitor | Tb PYK inh | Shiga inhibitor
C/C(=N\Nc1ccc(Cl)c(C(=O)O)c1)c1cccc([N+](=O)[O-])c1 | 80* | -34% | -9% | -11% | -9% | 159*
COC(=O)C(=O)C/C(=N/Nc1ncnc2ccccc12)c1ccc(Cl)cc1 | 27* | -1% | 25% | 2% | -9% | 86*
O=C(Oc1cccc(Oc2ccccc2)c1)N1CCOCC1 | 9 | 4% | 1% | 1% | 4% | 17
O=C(NCc1ccc(F)cc1F)Nc1cnccc1C(F)(F)F | -2 | -1% | 1% | -2% | -1% | -2
O=C(/C=C/c1ccccc1)NNC(=O)c1cccs1 | 23* | -18% | 4% | 1% | 2% | 38
CN(C)/C=C/C(=O)c1cnc(-c2ccccc2)s1 | 52* | -19% | 1% | 10% | 11% | 104*
O=C(COc1ccc(Cl)cc1Br)Nc1ccncc1 | 58* | 0% | -6% | 2% | -6% | 47*
Cc1nc2ccc(S(=O)(=O)Nc3ccc(-c4nc5cccnc5s4)cc3)cc2s1 | 37* | -4% | 18% | -1% | 1% | 49*
CCn1cc(C(=O)NC(C)c2ccccc2)c(=O)c2cc(S(=O)(=O)N3CCc4ccccc4C3)ccc21 (stereo not drawn) | nt | 12% | nt | nt | 4% | nt
CCOc1ccc(/C=C/C(=O)c2ccccc2)cc1OC | 56* | -18% | -3% | -7% | 2% | 80*
CCOc1ccc(NC(=O)c2cc3ccccc3cc2OC)cc1 | 36* | 21% | 0% | -6% | 4% | 60*
CCCCCCCCCCCCCCCC(=O)OCC(COP(=O)(O)OCC[N+](C)(C)C)OC(=O)CCCCCCCCCCCCCCC (stereo not drawn) | nt | nt | nt | nt | 1% | nt
O=C(NCc1cccs1)C12CC3CC(CC(C3)C1)C2 | -1 | 12% | 3% | 1% | -22% | 21
CC(=O)O[C@@H]1[C@H]2[C@@H](C[C@@H](C)[C@@H]3CCC(=O)[C@@]13C)OC(=O)[C@@H]2C | 18* | 15% | 3% | 2% | -1% | -11
CCNC(=O)NC(=O)C(C)OC(=O)c1cccn1C (stereo not drawn) | -1 | -10% | 1% | -2% | 0% | -2
Cc1cccc(-c2nnc(SCc3cc(=O)[nH]c4ccccc34)n2C)c1 | -4 | -3% | 15% | 8% | -5% | 8
COc1cccc(/C=C/C(=O)OCC(=O)c2c[nH]c3ccccc23)c1OC | 11* | 0% | 1% | 1% | -13% | 32
COc1ccc2c(c1)CCc1c(C(=O)NCCN3CCOCC3)noc1-2 | -2 | -18% | -5% | -1% | 0% | -14
C#CCOCCOCCOCCNc1nc(N2CCN(C(=O)[C@H](CCC(=O)O)n3cc(C(N)CO)nn3)CC2)nc(N2CCN(C(=O)[C@H](CCC(=O)O)n3cc(C(N)[C@H](C)CC)nn3)CC2)n1 (stereo partly drawn) | -2 | 28µM* | -15% | 2% | -8% | 1
CNC(=O)/C(C#N)=C/c1ccc(-c2ccc(OC)cc2[N+](=O)[O-])o1 | 56* | -19% | -1% | 7% | 0% | 27*
Nc1[nH]c(C(=O)c2ccccc2)c(-c2ccc(C(F)(F)F)cc2)c1C(=O)NCc1ccc(Cl)cc1Cl | nt | nt | nt | nt | 5% | nt
CCOC(=O)[C@H](CCc1ccccc1)NC(C)C(=O)N1CC2(CC1C(=O)O)SCCS2 (stereo partly drawn) | nt | nt | nt | nt | 0% | nt
O=c1cc(N/N=C/c2ccccc2)[nH]c(=O)[nH]1 | nt | nt | nt | nt | 1% | nt
Clc1cccc(Cl)c1Cn1nnc(N2CCCC2)n1 | 23* | 21% | 4% | 4% | -7% | 86*
